Assay results taken from ChEMBL document CHEMBL1201862, “PubChem BioAssay data set” (2004).
In all, about 400,000 compounds went through this assay and about 2,100 (0.53%) were called active. Inconclusive results (about 14%) are left out. The rule behind the calls is not given here. Many of the other results were omitted from the sample, so actives are more common in it than they were.

molecular target: Ataxin-2 (Homo sapiens) (UniProt Q99700); assay: qHTS for Inhibitors of ATXN expression.; type: functional
Sequence (Q99700 whole entry): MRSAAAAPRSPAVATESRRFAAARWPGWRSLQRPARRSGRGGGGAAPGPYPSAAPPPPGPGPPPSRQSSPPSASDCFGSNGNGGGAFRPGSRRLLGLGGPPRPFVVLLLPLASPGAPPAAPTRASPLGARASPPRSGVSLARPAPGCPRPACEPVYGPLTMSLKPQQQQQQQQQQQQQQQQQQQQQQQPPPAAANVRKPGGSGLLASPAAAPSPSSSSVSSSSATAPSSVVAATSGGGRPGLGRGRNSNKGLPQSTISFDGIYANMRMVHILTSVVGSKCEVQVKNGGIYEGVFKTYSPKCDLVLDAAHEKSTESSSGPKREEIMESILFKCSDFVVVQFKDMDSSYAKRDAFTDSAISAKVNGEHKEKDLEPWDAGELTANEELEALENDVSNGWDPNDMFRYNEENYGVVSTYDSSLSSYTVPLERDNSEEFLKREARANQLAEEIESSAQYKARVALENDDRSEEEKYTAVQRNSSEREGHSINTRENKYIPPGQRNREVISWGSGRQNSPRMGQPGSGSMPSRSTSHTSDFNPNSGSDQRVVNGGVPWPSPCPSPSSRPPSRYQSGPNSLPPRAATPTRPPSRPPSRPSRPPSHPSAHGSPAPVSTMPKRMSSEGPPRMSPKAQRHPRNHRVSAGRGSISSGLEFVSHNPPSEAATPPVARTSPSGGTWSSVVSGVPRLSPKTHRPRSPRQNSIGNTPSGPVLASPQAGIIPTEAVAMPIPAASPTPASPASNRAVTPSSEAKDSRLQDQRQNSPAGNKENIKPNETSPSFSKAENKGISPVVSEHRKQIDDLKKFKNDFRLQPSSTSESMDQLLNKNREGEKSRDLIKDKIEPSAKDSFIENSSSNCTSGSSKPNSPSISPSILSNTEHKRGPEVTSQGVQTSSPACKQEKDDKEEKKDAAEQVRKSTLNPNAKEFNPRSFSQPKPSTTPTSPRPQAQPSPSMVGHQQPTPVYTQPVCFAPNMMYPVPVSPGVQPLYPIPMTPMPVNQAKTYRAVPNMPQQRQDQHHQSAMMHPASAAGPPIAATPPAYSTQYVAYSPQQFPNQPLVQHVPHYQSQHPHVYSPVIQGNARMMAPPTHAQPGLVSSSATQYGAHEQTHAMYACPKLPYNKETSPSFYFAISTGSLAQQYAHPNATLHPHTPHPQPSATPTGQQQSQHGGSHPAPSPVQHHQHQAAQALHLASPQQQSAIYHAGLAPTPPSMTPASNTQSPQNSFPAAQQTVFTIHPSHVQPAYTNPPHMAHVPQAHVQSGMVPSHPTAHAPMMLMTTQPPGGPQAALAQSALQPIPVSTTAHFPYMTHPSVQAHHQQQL

SMILES	Potency
CCOC(=O)C1CCN(C(=O)c2cc3c(=O)n4ccccc4nc3n2C)CC1	inactive
COc1ccc(NC(=O)CON=CC(=O)Nc2ccc(C)cc2)c(OC)c1	inactive
CC(=O)Nc1cccc(C(=O)/C=C/c2ccc(Br)cc2)c1	20 µM (active)
CCN(CC(=O)N(CC(C)C)c1c(N)n(CC(C)C)c(=O)[nH]c1=O)Cc1nc(O)c2ccccc2n1	inactive
COc1ccc(C(=O)/C=C/C(=O)N(CC(=O)NCCC(C)C)Cc2cccs2)c(O)c1	31.6 µM (active)
CC(C)(C)OC(=O)NCc1ccc(CNC(=O)c2[nH]cnc2C(=O)NC2CCN(C(=O)OC(C)(C)C)CC2)cc1	20 µM (active)
CC(C)(C)c1ccc(C(=O)O/N=C(\N)Cc2cccs2)cc1	31.6 µM (active)
Cc1ccc(CNC(=O)c2cccc3c2C(=O)c2ccc(N4CCC(C)CC4)cc2S3(=O)=O)cc1	inactive
C[C@H](NC(=O)c1ccc(Cl)cc1)C(=O)OCn1nnc2ccccc2c1=O	8.91 µM (active)
C=CC[C@@H](Cc1ccc(F)cc1)C(=O)OC[C@@H]1CCCN1C(=O)[C@H](CC=C)CC(=O)N[C@H](CO)Cc1ccccc1	39.8 µM (active)
COCCNC(=O)c1c(N)n(CCCn2ccnc2)c2nc3ccccc3nc12	inactive
COc1ccc(C[C@H]2CN3C(=NC[C@@H]3C(C)C)N2CCNC(=O)c2ccc(C)c(Br)c2)cc1	20 µM (active)
CSCCC(NC(=O)C1CCCC1)c1nnc2ccccn12 (stereo not given)	inactive
CC(C)NCCCCOc1cccc(Br)c1	inactive
COc1ccc(NS(=O)(=O)c2cc3c(cc2C)N(C)CCO3)c(OC)c1	inactive
Cc1ccc(/C=N/n2c(S)nnc2-c2ccccn2)o1	inactive
CCCCC[C@H](O)/C=C/[C@H]1CCC(=O)[C@@H]1CCCCCCC(=O)N1CCCCC1CO (stereo not given in full)	39.8 µM (active)
Nn1c(SCC(=O)Nc2c(F)cc(F)cc2Br)nnc1C1CCCCC1	inactive
CN(C)c1ccccc1-c1cc(NC=O)c2ncc(-c3cccc(C(F)(F)F)c3)n2c1	inactive
C(=C\c1nccc2c1[nH]c1ccccc12)/c1ccccc1	inactive
CCOCCCn1/c(=N/C(C)=O)c(C#N)cc2c(=O)n3ccccc3nc21	inactive
CCCn1nc(NC(=O)c2cccs2)c2cc3cc(C)ccc3nc21	inactive
Nc1[nH]c(C(=O)c2ccccc2)c(-c2ccc(Cl)c(F)c2)c1C(=O)NCCc1c[nH]c2ccccc12	35.5 µM (active)
Cc1cccc(OCC2Cn3c(nc4c3c(=O)[nH]c(=O)n4C)O2)c1 (stereo not given)	inactive

SMILES	Potency
COC(=O)/C=C\C(=O)Nc1cccc([N+](=O)[O-])c1	31.6 µM (active)
CCOC(=O)/C(=C\c1ccc(Cl)cc1)c1nc(O)c2c(C)c(C)sc2n1	39.8 µM (active)
O=C(Oc1ccc(C(=S)N2CCOCC2)cc1)c1cccc(Cl)c1	inactive
O=C1OCCN1C(=O)[C@H]1[C@H](c2ccc(F)cc2)C(c2ccc(F)cc2)=NN1c1ccccc1	inactive
Nc1cccc2c1C(=O)N(C(=O)/C=C/c1ccc(F)cc1)C2=O	inactive
COc1ccc(C(=O)Nc2nc3n(n2)C(c2ccccc2)C=C(c2ccccc2)N3)cc1 (stereo not given)	inactive
COc1cccc(N2[C@@H](CC(C)=O)c3ccc(/C=C/C(C)=O)cc3S2(=O)=O)c1	35.5 µM (active)
N#Cc1c(N)n(CCCN2CCOCC2)c2nc3ccccc3nc12	inactive
CC(Nc1nc(-c2ccc(F)cc2)cs1)c1nc2cc(Cl)c(N3CCCCC3)cc2n1CCCO (stereo not given)	25.1 µM (active)
O=C(NCC1CCCCC1)c1ccc(Cl)c(S(=O)(=O)N2CCOCC2)c1	inactive
O=C(OCCN1C(=O)c2cccc3c(N4CCOCC4)ccc(c23)C1=O)c1ccccc1Cl	inactive
O=C(O)CN1C(=O)C2C3CCC(C3)C2C1=O (stereo not given)	inactive
CC(C)c1ccc(Nc2c(-c3ccccc3O)nc3cnccn23)cc1	39.8 µM (active)
CN(C)CCCNC(=O)c1cc2sc3ccccc3c2s1	inactive
Cc1cc(NC(=O)Cn2cc([N+](=O)[O-])cn2)n(Cc2ccc(F)cc2)n1	inactive
COc1ccc(C2c3[nH]c4ccccc4c3CCN2CCCn2cccn2)c(C)c1C (stereo not given)	inactive
CC(=O)/N=c1\c(C#N)cc2c(=O)n3cccc(C)c3nc2n1CCCOC(C)C	inactive
Cc1c(CC(=O)NCc2ccccc2)c(=O)oc2c(C)c(O)ccc12	inactive
Cc1ccc(S(=O)(=O)Nc2cc(C)c(O)c(Sc3nnc(C)[nH]3)c2)cc1	inactive
O=C(CSc1nnc2ccc(-c3ccccn3)nn12)Nc1cccc(F)c1	inactive
Cc1ccc(OCC(=O)N2CC(C)OC(C)C2)c([N+](=O)[O-])n1 (stereo not given)	inactive
COc1ccc(COc2cc(-c3cccc(OC)c3)nc3ccc(N)cc23)cc1	inactive
CCC(=O)Nc1sc2c(c1C(N)=O)CCN(Cc1ccccc1)C2	inactive
OCCCNCc1ccc(-c2ccccc2)cc1	inactive

SMILES	Potency
CCOC(=O)c1cnn2c(O)cc(C)nc12	inactive
CN(C)CCCN1c2ccc3ccccc3c2Sc2cccc(Cl)c21	37.7 µM (active)
Cc1c(C2(O)CCCCC2)[nH]c2cc(C(F)(F)F)ccc12	35.5 µM (active)
NC(c1ccccc1)c1csc(NC(=O)Nc2ccc(OC(F)(F)F)cc2)n1 (stereo not given)	39.8 µM (active)
COc1ccc(NC(=O)CSc2nnc3n2CCCCC3)cc1S(=O)(=O)N1CCOCC1	inactive
C=CCN1C(=O)/C(=C/N(C)C)S/C1=N\S(=O)(=O)c1cccs1	inactive
CCOc1ccc(CCNC(=O)C2CCCN(c3nnc(C)c4c(C)n(-c5ccccc5)nc34)C2)cc1 (stereo not given)	31.6 µM (active)
COC(=O)c1cc(N2CCN(C)CC2)nc2ccccc12	inactive
CS(=O)(=O)c1ccc(C(=O)OCC(=O)NC(=O)C2CCCCC2)cc1[N+](=O)[O-]	35.5 µM (active)
COc1ccc(C(=O)/C=C/c2cn(CC(O)CN(CC(C)C)CC(C)C)c3ccccc23)cc1 (stereo not given)	inactive
N#Cc1c(C(F)(F)F)cc(O)n2c1nc1ccccc12	inactive
NC(=S)c1cc2ccc(O)cc2oc1=O	inactive
CN(C)CCNc1nc2sc3c(c2c(=O)n1CCc1ccccc1)CCCCC3	22.4 µM (active)
CCN(CC)C(=O)C1=C(C)N(Cc2ccc(C(C)(C)C)cc2)C(=O)C(CC(=O)NCc2cccc3ccccc23)C1 (stereo not given)	25.1 µM (active)
Cc1nc2c(-c3ccc(Cl)cc3)cnn2c2c1CCC2	inactive
CCC(=O)Oc1c(C(=O)CC)cc2c(C)cc(=O)oc2c1C	inactive
CNC(=O)c1cc2c(=O)n3cccc(C)c3nc2n(C(C)C)c1=N	inactive
CCOc1ccc(C(=O)C(CN2CCOCC2)c2ccccc2)cc1 (stereo not given)	35.5 µM (active)
COc1ccc(C2CC(c3cccs3)=NN2c2ccccc2)cc1 (stereo not given)	inactive
Cc1cnc(C(=O)OCC(=O)Nc2cccc3ccccc23)cn1	inactive
CCN(CC)c1ccc(/C=C2\CCC(/C=N/NC(=O)c3ccc(=O)n(C)c3)=C2N2CCOCC2)cc1	inactive
Cc1ccc(NC(=O)COC(=O)c2c[nH]c3ccccc23)cc1C	inactive
CCN1CCN(Cc2c(O)ccc3c2O/C(=C\c2ccccc2)C3=O)CC1	inactive
Cc1ccc([C@H]2C[C@H](O)[C@@H](n3cc(C4CC4)nn3)CN2Cc2cccs2)cc1	35.5 µM (active)

SMILES	Potency
CCSc1nnc(NC(=O)CSc2nc3c(cc2C#N)CCCC3)s1	inactive
N#Cc1cccc(NC(=O)CN2C(=O)NC(Cc3ccccc3)C2=O)c1 (stereo not given)	inactive
Cc1ccc(CSc2nnc([C@@H]3CCCN3C(=O)OC(C)(C)C)o2)cc1	inactive
COc1ccc(-c2nn(-c3ccccc3)cc2/C=N/N=C(N)N)cc1OC	39.8 µM (active)
CCOC(=O)c1sc2nc(C3CC3)cc(-c3ccc(F)cc3)c2c1N	inactive
N#C/C(=C(/O)COC(=O)COc1ccc(Cl)cc1)c1nc2ccccc2[nH]1	39.8 µM (active)
COc1ccc(NC(=O)CSc2n[nH]c(C(C)C)n2)c([N+](=O)[O-])c1	inactive
Cn1c(=O)c(=O)n(C)c2cc(S(=O)(=O)CCC(=O)NCc3ccccc3)ccc21	inactive
COc1ccc(/C=C2\Oc3cc(OCC(=O)N4CCC[C@H]4C(=O)O)ccc3C2=O)c(OC)c1	inactive
CC(C)(C)OC(=O)c1c(N)n(CCCN2CCCC2=O)c2nc3ccccc3nc12	inactive
O=C(Cc1ccccc1)Nc1ncccc1Cl	inactive
CC(=O)N1N=C2c3ccccc3CCC2C1c1ccc(F)cc1 (stereo not given)	inactive
O=S(=O)(CC(CN1CCCCC1)N1CCCCC1)c1ccccc1 (stereo not given)	31.6 µM (active)
Clc1ccc2oc(-c3ccccc3)cc(=NCCCN3CCOCC3)c2c1	inactive
Cc1cc(C)cc(NC(S)=NCCN(C2CCCCC2)C2CCCC2)c1	39.8 µM (active)
Cc1cccn2c(=O)c3cc(C(=O)NCC4CCCO4)c(=N)n(CCc4ccccc4)c3nc12 (stereo not given)	inactive
O=C(Nc1ccc(N2CCOCC2)cc1)c1cccc(S(=O)(=O)N2CCCCCC2)c1	inactive
O=C(NC(=O)c1ccccc1Cl)C(=O)Nc1ccc(Cl)cc1	inactive
O=C(N=Nc1c(O)[nH]c2ccc(Br)cc12)c1ccccc1-n1cccc1	17.8 µM (active)
Oc1nncc2c3ccccc3n(Cc3cccc(Cl)c3)c12	inactive
COc1ccccc1CNC(=O)c1cnn(-c2nccc(-c3cccs3)n2)c1C	inactive
Nc1c(C(=O)Nc2ccccc2F)sc2nc(Cc3ccccc3)cc(C(F)(F)F)c12	inactive
N#Cc1c(N)n(-c2cccc(C(=O)O)c2)c2nc3ccccc3nc12	inactive
